Laboratory results from PubChem BioAssay AID720530 (The Scripps Research Institute Molecular Screening Center, 2013).
Out of some 1,000 compounds screened, about 260 (26%) were called active. Rule as the data show it: active = inhibition above about 21%; inactive = the rest. These entries were drawn from the full list.

Biological target: E3 ubiquitin-protein ligase UHRF1 (Homo sapiens) (UniProt Q96T88)
Assay: blockers of UHRF1 binding to methyl-oligo – biochemical, TR-FRET, human UHRF1, counter-screen for MBD2 inhibitor project (AID 720530);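 also: UHRF1 SRA domain binding a labeled hemimethylated CpG hairpin DNA; 0% = vehicle only and 100% = reference inhibitor with vehicle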
Conditions: UHRF1 binding to methylated oligonucleotide, at 4.4 µM, hits give high values

Chain of E3 ubiquitin-protein ligase UHRF1 (Homo sapiens) (Q96T88 whole entry, looked up, the tested form may be a part): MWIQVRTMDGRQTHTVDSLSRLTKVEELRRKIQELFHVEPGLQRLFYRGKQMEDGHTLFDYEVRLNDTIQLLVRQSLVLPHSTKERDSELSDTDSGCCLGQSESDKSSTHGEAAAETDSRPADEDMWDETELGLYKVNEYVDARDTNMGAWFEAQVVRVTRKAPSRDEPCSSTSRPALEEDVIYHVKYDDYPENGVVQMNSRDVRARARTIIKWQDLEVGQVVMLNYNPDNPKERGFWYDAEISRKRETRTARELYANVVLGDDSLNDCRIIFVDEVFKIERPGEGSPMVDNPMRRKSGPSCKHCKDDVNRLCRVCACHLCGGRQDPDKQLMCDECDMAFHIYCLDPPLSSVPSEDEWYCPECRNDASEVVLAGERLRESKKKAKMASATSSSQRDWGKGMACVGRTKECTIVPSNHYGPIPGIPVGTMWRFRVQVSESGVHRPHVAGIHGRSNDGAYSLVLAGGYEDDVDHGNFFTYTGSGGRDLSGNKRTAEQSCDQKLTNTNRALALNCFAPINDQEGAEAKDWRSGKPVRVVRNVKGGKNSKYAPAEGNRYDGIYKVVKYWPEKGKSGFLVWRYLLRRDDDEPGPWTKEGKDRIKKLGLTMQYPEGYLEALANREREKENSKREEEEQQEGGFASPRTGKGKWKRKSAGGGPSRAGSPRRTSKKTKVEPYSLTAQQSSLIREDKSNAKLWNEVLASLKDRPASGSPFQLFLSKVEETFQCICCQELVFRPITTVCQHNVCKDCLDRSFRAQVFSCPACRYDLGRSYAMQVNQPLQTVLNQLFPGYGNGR

Compound	inhibition
Cc1cc(/C=C2/C(=O)NC(=O)N(Cc3ccco3)C2=O)c(C)n1-c1ccc(C(=O)O)cc1	15.7% (inactive)
COc1ccc(N2C(=O)/C(=C/c3ccco3)C(=O)NC2=S)cc1	97.2% (active)
O=C1NC(=O)N(Cc2ccco2)C(=O)/C1=C\c1ccc(-c2ccc(F)cc2)o1	12.8% (inactive)
